The antibiotic and cytotoxicity screens of Wong et al. (2023)
The campaign covered roughly 39,000 compounds. About 1,500 (3.8%) were called active. The entries come from a sample that favours actives as a whole.

The molecules below were run on HSkMC (human skeletal muscle cells) (assay: cytotoxicity call (relative viability < 0.9)). Settings: 10 µM.

SMILES	cytotoxicity call
C[C@@H]1CN([C@@H](C)CO)C(=O)c2cc(NS(=O)(=O)c3cccs3)ccc2O[C@@H](C)CCCCO[C@H]1CN(C)C(=O)Cc1ccccc1	inactive
CC(=O)N1Cc2cc(C(=O)NCC(F)(F)F)nc(-c3cccc(-c4cc5ccccc5o4)c3)c2[C@H]1CCO	inactive
C[C@H](CO)N1C[C@H](C)[C@@H](CN(C)C(=O)Nc2cccc3ccccc23)OCCCC[C@H](C)Oc2ccc(NS(=O)(=O)c3cn(C)cn3)cc2C1=O	inactive
O=C(Oc1ccccc1C(=O)O)c1ccccc1O	inactive
C[C@H](CO)N1C[C@H](C)[C@@H](CN(C)C(=O)Nc2ccc(C(F)(F)F)cc2)Oc2ccc(NC(=O)Nc3ccc(C(F)(F)F)cc3)cc2CC1=O	inactive
C=CC(=O)NCCCCNC(=O)C=C	inactive
C[C@@H]1CN([C@H](C)CO)C(=O)c2cc(C#CC3(O)CCCC3)cnc2O[C@@H]1CN(C)C(=O)Cc1ccncc1	inactive
COc1ccc(CN(C)C[C@@H]2OCCCC[C@@H](C)Oc3ccc(NC(=O)Nc4cccc5ccccc45)cc3C(=O)N([C@@H](C)CO)C[C@@H]2C)cc1	inactive
c1ccc(C2C3=C(CCCC3)SC3=C2CCCC3)cc1	inactive
COc1ccc(S(=O)(=O)Nc2ccc3c(c2)C(=O)N([C@H](C)CO)C[C@H](C)[C@H](CN(C)Cc2ccc(C(F)(F)F)cc2)OCCCC[C@@H](C)O3)cc1	inactive
C[C@@H]1CN([C@@H](C)CO)C(=O)c2cc(NC(=O)Cn3cnnn3)ccc2O[C@@H]1CN(C)Cc1ccccc1	inactive
COc1ccc(C(=O)NCc2ccc(OCCN(C)C)cc2)cc1OC	inactive
CC(C)NC(=O)N(C)C[C@@H]1OCCCC[C@H](C)Oc2ccc(NC(=O)C3CCCCC3)cc2C(=O)N([C@H](C)CO)C[C@@H]1C	inactive
Cc1ncc(NC(=O)c2cccc(C(F)(F)F)c2)cc1-c1cnc(OC2CCOCC2)c(N2CCOCC2)c1	inactive
COc1cc2ncnc(Oc3cccc(NC(=O)Nc4cc(C(C)(C)C(F)(F)F)on4)c3)c2cc1OC	inactive
C[C@@H]1CN([C@H](C)CO)C(=O)c2cccc(NC(=O)Nc3ccc(C(F)(F)F)cc3)c2O[C@H]1CN(C)Cc1ccc(-c2ccccc2)cc1	inactive
COc1cccc(S(=O)(=O)Nc2ccc3c(c2)[C@@H]2C[C@H](CC(=O)NCC(F)(F)F)O[C@H](CO)[C@@H]2O3)c1	inactive
COc1ccc(S(=O)(=O)Nc2cccc3c2O[C@@H](CN(C)Cc2ccc(-c4ccccc4)cc2)[C@H](C)CN([C@@H](C)CO)C3=O)cc1	inactive
C[C@@H]1CN([C@H](C)CO)C(=O)CCCn2nncc2CO[C@@H]1CN(C)S(=O)(=O)c1ccc(Oc2ccccc2)cc1	inactive
CC(C)NC(=O)Nc1cccc2c1O[C@@H](CN(C)S(=O)(=O)c1ccccc1)[C@H](C)CN([C@H](C)CO)C2=O	inactive

SMILES	cytotoxicity call
CC(C)NC(=O)Nc1ccc2c(c1)C(=O)N([C@@H](C)CO)C[C@@H](C)[C@@H](CN(C)C(=O)NC1CCCCC1)O2	inactive
C[C@H](CO)N1C[C@H](C)[C@H](CN(C)Cc2ccc3c(c2)OCO3)OCCCC[C@H](C)Oc2ccc(NC(=O)Cc3ccccc3)cc2C1=O	inactive
C[C@@H]1CN([C@H](C)CO)C(=O)Cc2cc(NC(=O)Nc3ccc(C(F)(F)F)cc3)ccc2O[C@@H]1CN(C)Cc1ccc(-c2ccccc2)cc1	active
C[C@H](CO)N1C[C@H](C)[C@@H](CN(C)S(=O)(=O)c2cn(C)cn2)Oc2ccc(NC(=O)CCC(F)(F)F)cc2CC1=O	inactive
Cc1ccc(S(=O)(=O)Nc2ccc3c(c2)C(=O)N([C@@H](C)CO)C[C@H](C)[C@@H](CN(C)Cc2ccncc2)OCCCC[C@H](C)O3)cc1	inactive
C[C@@H]1CN([C@@H](C)CO)C(=O)c2cccc(NC(=O)Nc3ccccc3)c2O[C@@H]1CN(C)Cc1ccc(C(F)(F)F)cc1	inactive
C[C@H]1CN([C@@H](C)CO)C(=O)c2cc(NC(=O)Nc3ccc(F)cc3)ccc2O[C@@H]1CN(C)Cc1ccc(Cl)c(Cl)c1	inactive
COC[C@H]1CNN1C(=O)c1cc(C)oc1C	inactive
Cc1noc(C)c1S(=O)(=O)N(C)C[C@H]1Oc2ccc(NS(=O)(=O)c3cccs3)cc2CC(=O)N([C@H](C)CO)C[C@H]1C	inactive
C[C@@H]1CCCCO[C@H](CN(C)Cc2ccc(Cl)c(Cl)c2)[C@H](C)CN([C@@H](C)CO)C(=O)c2cc(NS(=O)(=O)c3ccccc3)ccc2O1	active
C[C@@H]1CN([C@@H](C)CO)C(=O)c2cc(NS(=O)(=O)c3cn(C)cn3)ccc2O[C@@H]1CN(C)C(=O)Nc1ccc(F)cc1	inactive
CC(C)=CCc1c2c(c3occ(-c4ccc(O)c(O)c4)c(=O)c3c1O)C=CC(C)(C)O2	active
Cc1ccc(S(=O)(=O)N(C)C[C@@H]2Oc3c(NS(=O)(=O)c4ccccc4)cccc3C(=O)N([C@@H](C)CO)C[C@H]2C)cc1	inactive
O=C(CS)NCCCCCNC(=O)[C@@H]1C[C@@H]2C(=O)N[C@@H](Cc3ccccc3)C(=O)N2[C@@H]1c1ccc(O)cc1	inactive
C[C@@H]1CN([C@@H](C)CO)C(=O)c2cc(NC(=O)Nc3ccc(C(F)(F)F)cc3)ccc2O[C@H]1CN(C)C(=O)NC1CCCCC1	inactive
C[C@H]1CN([C@@H](C)CO)C(=O)c2cccc(NC(=O)Nc3ccc(C(F)(F)F)cc3)c2O[C@@H]1CN(C)C(=O)Nc1ccc2c(c1)OCO2	active
C[C@@H]1CN([C@H](C)CO)C(=O)c2cc(NC(=O)Nc3ccc(C(F)(F)F)cc3)ccc2O[C@@H](C)CCCCO[C@@H]1CN(C)C(=O)NC1CCCCC1	inactive
C[C@H]1CN([C@@H](C)CO)C(=O)c2cc(NC(=O)Cn3cnnn3)ccc2O[C@@H]1CN(C)Cc1ccc(-c2ccccc2)cc1	inactive
CO[C@@H](C(=O)N(C)C[C@H]1OCc2ccccc2-c2c(n(C)c3ccccc23)C(=O)N([C@@H](C)CO)C[C@H]1C)c1ccccc1	inactive
C[C@@H]1CN([C@H](C)CO)C(=O)Cc2cc(NC(=O)Cc3cn(C)c4ccccc34)ccc2O[C@@H]1CN(C)Cc1ccc(C(=O)Nc2ccccc2N)cc1	inactive

SMILES	cytotoxicity call
CCc1nc2ccccc2c(C(=O)Nc2cccc(Cl)c2)c1C	inactive
C[C@@H]1CN([C@@H](C)CO)C(=O)c2cc(C#CC3(O)CCCC3)cnc2O[C@@H]1CN(C)C(=O)CN(C)C	inactive
C[C@H](CO)N1C[C@H](C)[C@H](CN(C)C(=O)C2CC2)Oc2ncc(-c3ccc(C(=O)N(C)C)cc3)cc2C1=O	inactive
O=c1[nH]cc(F)c(=O)[nH]1	inactive
C[C@H]1CN([C@@H](C)CO)C(=O)c2cccc(NC(=O)c3cnccn3)c2O[C@H]1CN(C)Cc1ccncc1	inactive
CCC(=O)OC(CC(=O)O)C[N+](C)(C)C.[Cl-] (centres undefined)	inactive
Cn1cnc(CCNC(=O)C[C@H]2CC[C@@H]3[C@H](COC[C@H](O)CN3C(=O)Nc3ccc(Cl)cc3)O2)c1	inactive
CC(C)(O)C#Cc1ccc([C@H]2[C@H](CO)N3CCCCN(S(C)(=O)=O)C[C@@H]23)cc1	inactive
C=CCC[C@H](Cc1ccc(F)cc1)C(=O)OC[C@H]1CCCN1C(=O)[C@@H](CC=C)CC(=O)N(CCO)Cc1ccccc1	active
COCC(=O)Nc1ccc2c(c1)C(=O)N(C)C[C@@H](OC)[C@@H](C)CN(Cc1cccc(F)c1)[C@@H](C)CO2	inactive
O=C(C[C@@H]1CC[C@@H]2[C@H](COC[C@H](O)CN2S(=O)(=O)c2cccc(F)c2)O1)NCCCN1CCOCC1	inactive
C[C@@H]1CCCCO[C@H](CN(C)C(=O)Nc2ccc(C(F)(F)F)cc2)[C@@H](C)CN([C@@H](C)CO)C(=O)c2cc(NC(=O)Nc3ccc(C(F)(F)F)cc3)ccc2O1	inactive
C[C@H](CO)N1C[C@H](C)[C@@H](CN(C)S(=O)(=O)c2ccc(Oc3ccccc3)nc2)OCc2cn(nn2)CCCC1=O	inactive
C[C@@H]1CCCCO[C@H](CN(C)S(=O)(=O)c2cccs2)[C@@H](C)CN([C@H](C)CO)C(=O)c2cc(NC(=O)C3CCCCC3)ccc2O1	inactive
C[C@@H]1CN([C@H](C)CO)C(=O)c2cc(NS(=O)(=O)c3ccc(Cl)cc3)ccc2O[C@@H](C)CCCCO[C@@H]1CN(C)Cc1ccc(Cl)c(Cl)c1	inactive
C[C@H](CO)N1C[C@H](C)[C@@H](CN(C)S(=O)(=O)c2ccccc2F)Oc2ncc(C#Cc3ccccc3F)cc2C1=O	active
C[C@H](CO)N1C[C@H](C)[C@@H](CN(C)CC2CCCCC2)OCCCC[C@H](C)Oc2ccc(NC(=O)Nc3ccc(C(F)(F)F)cc3)cc2C1=O	active
C[C@@H]1CCCCO[C@@H](CN(C)Cc2ccc(C(F)(F)F)cc2)[C@@H](C)CN([C@@H](C)CO)C(=O)c2cc(NC(=O)Nc3ccccc3)ccc2O1	inactive
C[C@@H]1CN([C@@H](C)CO)C(=O)Cc2cc(NS(=O)(=O)c3ccc(Cl)cc3)ccc2O[C@H]1CN(C)Cc1ccc(-c2ccccc2)cc1	active
